About 8,600 (12%) of roughly 69,000 compounds showed an effect of 50% or more. The full list was thinned out, with strong results kept by preference.

In the test the test system is Plasmodium berghei. Description: Screen against P. berghei liver stage (PbLuc), transformed with Luciferase, at 10uM. The conditions noted are these: tested at 10 uM. Type of test: functional, HepG2.
For the compound `Cc1ccc(NC(=O)NCC(c2cnn(C)c2)N(C)C)c(C)c1` (centres undefined), the INHIBITION is given as 57.7%.
For `O=C(N1CCCC1)N1Cc2nccn2CC(COc2cccnc2)C1` (centres undefined) the value was -21.1%; for `Cc1cc(C(=O)NC(C)c2nnn[nH]2)c2ccc(C)c(C)c2n1` (centres undefined), -11.6%; for `Cn1cnc2cc(C(=O)NS(=O)(=O)c3ccccc3Cl)ccc21`, -32.1%.
For `O=C(c1ccoc1)N1CC[C@@H]2[C@@H](CC1)OCCN2c1cccnc1` the value was 45.8%; for `CCCc1nc(N(C)Cc2cnc(NC)nc2)c2cnn(C)c2n1`, 58.7%; for `Cc1cccn2cc(CN3CCC(N4CCN(C)C4=O)CC3)nc12`, -1.85%.
As to `COc1ccccc1CCN(C)Cc1nc(N)nc(N(C)C)n1`, the INHIBITION is 34.1%.
For `CN(Cc1cccnc1N)Cc1cccc2ncccc12`, the INHIBITION is reported as 83%.
`CCN(CC)Cc1cn2c(n1)CN(C(=O)Cc1ccsc1)CC2`: the INHIBITION is reported as 73.6%.
As for `O=C(C1CCCN(c2nc3ccccc3cc2CO)C1)N1CCCC1` (centres undefined), the figure is 61.9%; as for `CSCC(CCO)NC(=O)Nc1cc(Br)ccc1C` (centres undefined), -4.94%; as for `O=C(COCC1CC1)Nc1ncccc1I`, -2.98%.
For `Cn1c(=O)n(C)c2nc(Cl)c(CC(=O)c3ccccc3)n2c1=O` the value was -6.47%; for `FC(F)(F)c1cc(C2CCCN(Cc3cccnc3)C2)n[nH]1` (centres undefined), 35%.
As for `c1cc2nccc(CC3CCCN(Cc4c[nH]cn4)CC3)c2cn1` (centres undefined), the figure is 75.3%; as for `CC(C)OC(=O)N1C[C@@H]2CC[C@H]1CN(C(=O)c1ccccn1)C2`, -26.4%.
For the compound `Cc1ccc(-c2cnnc(N3CCCC3c3nccs3)n2)o1` (centres undefined), the INHIBITION is listed as 12.6%.
For `Cn1cncc1CN1CCC2(CCCN2c2ncccn2)CC1` the value was 16.9%; for `Cc1nc(C2NC3(CCCC3)C(=O)N2CC2CC2)cs1` (centres undefined), 47.7%; for `CC(C)Cn1ncc(C(=O)NS(=O)(=O)C2CCCC2)c1C1CC1`, 58.8%.
In the case of `Cc1nn(C)cc1-c1cncn1CCN(C)C1CCCC1`, the INHIBITION was -25.3%.
As to `O=S(=O)(C/C=C/c1ccccc1)Cc1nc(C2CC2)no1`, the INHIBITION turned out to be 45%.
As for `c1cncc(C2COC3(CCN(CC4CCOCC4)CC3)C2)c1` (centres undefined), the figure is 23.3%; as for `COC1COC2(CCN(CC3CC3)CC2)C1` (centres undefined), 15.8%; as for `O=C(CN1CCCC1Cn1cncn1)Nc1ccc(Cl)cn1` (centres undefined), 80%.
On to `O=C(O)[C@@H]1OCC(=O)N(Cc2cccc(Cl)c2)[C@@H]1c1ccccc1`, for which the INHIBITION was found to be -25.3%.
As for `O=S(=O)(C1CC1)N1CCCn2cnc(COc3cccnc3)c2C1`, the figure is -4.26%.
As for `Cn1cc(CN2CCn3cc(CNC(=O)c4cccn4C)nc3C2)cn1`, the figure is 62.6%; as for `CC(=O)OC1CN(c2nc3c(C)cccc3s2)C1`, -45.6%.
Take `CCc1cnc(CNc2cccc3c2CCN(S(=O)(=O)CC)C3)o1`: the INHIBITION is listed as 39.6%.
As for `OCC1(O)CCN(c2ncccc2C(F)(F)F)CC1`, the figure is 24.2%.
For the compound `CCn1cnnc1C1CCN(C(=O)COCCc2ccccc2)CC1`, the INHIBITION is listed as 32%.
On to `Cc1nc(C)c(CC(=O)Nc2nnc(C3CC3)s2)c(=O)[nH]1`, for which the INHIBITION came out at -0.18%.
Regarding `O=C1CO[C@H]2CN(C3CCOCC3)C[C@H]2N1Cc1ccc(F)cc1`, the INHIBITION is recorded as 4.82%.
For `c1cnc(N2CC[C@@H](N3CCOCC3)[C@@H]2Cc2ccncc2)nc1` the value was 60%; for `O=S(=O)(NCC(O)c1ccoc1)c1ccc(Cl)s1` (centres undefined), 46.1%; for `Cc1cc(C)n(C2CCCN(C(=O)CCOc3ccccc3F)C2)n1` (centres undefined), -11.4%.
As for `CCOc1ccc(Cl)c(C(=O)N2CCN(CC(O)CC)CC2)n1` (centres undefined), the figure is 14.1%.
For the compound `O=C(O)[C@]12CCCN(Cc3ccco3)C[C@H]1CN(c1ncccn1)C2`, the INHIBITION is given as 42.6%.
`CCC(=O)N1CCC2(CC1)COc1ccccc1S(=O)(=O)N(C)C2`: the INHIBITION was -0.182%.
For `Nc1nc(CN2CCOC(Cn3cccn3)C2)nc2ccccc12` (centres undefined), the INHIBITION is 1.75%.
Consider `CS(=O)(=O)Cc1ccc(C(=O)N2CCCC(n3cncn3)C2)o1` (centres undefined), for which the INHIBITION was 25.8%.
For `COc1ccc(F)cc1S(=O)(=O)NCCn1cnc(C)cc1=O` the value was 41.7%.
For the compound `COCc1cc(N(C)Cc2ncnn2C)nc(C(C)(C)C)n1`, the INHIBITION came to 50.8%.
In the case of `CNc1cc(C2CN(Cc3cccnc3NC)CCO2)nc(C)n1` (centres undefined), the INHIBITION was determined as 1.62%.
As for `CCc1nc(CNCCn2cc(C)cn2)no1`, the INHIBITION is listed as 0.914%.
Turning to `Cc1cccc(C)c1OCC(C)Nc1nc(N)nc2c1CCNC2` (centres undefined), the INHIBITION is given as 42.6%.
As for `CCS(=O)(=O)N1CCOCC2(CCN(c3ccccn3)C2)C1` (centres undefined), the figure is 11.4%.
For `COCc1noc(Cn2c(C3CC3)nc3ccccc32)n1` the value was 39.2%.
For `Cn1cncc1CN1CCc2nc3sccc3c(=O)n2CC1` the value was -9.08%.
Turning to `Nc1nc2c(c(N3CCN(C(=O)c4cccs4)CC3)n1)CCCC2`, the INHIBITION was 72.5%.
As for `Cc1nc(N2CCC(O)(c3ccc(F)cc3)CC2)c2c(C)nn(C)c2n1`, the figure is 51.2%; as for `COc1ccccc1-n1c(O)cc(C)c(C#N)c1=O`, 39.1%.

The values above are taken from ChEMBL document CHEMBL4513216, “Probing the Open Global Health Chemical Diversity Library for Multistage-Active Starting Points for Next-Generation Antimalarials” (ACS Infect Dis, 2020).
